Measured values reported in PubChem BioAssay (NCI).
Compounds without any hit were thinned out: in the full panel of roughly 83,000, 20% have a hit.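 Single-concentration screen, 48 h exposure, 96-well plates. Endpoint: percent growth. Below 10 = active.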 Values without a mark were called inactive. The source made the active and inactive calls.

Key:
Assay in all cases: NCI-60 one-dose screen, 48 h (100 = growth as untreated, 0 = no growth, -100 = all killed)
Conditions in all cases: 10 µM unless noted
NCI-H23 lung = test system: NCI-H23 lung
NCI-H226 lung = test system: NCI-H226 lung
NCI-H322M lung = test system: NCI-H322M lung
HOP-62 NSCLC = test system: HOP-62 NSCLC
NCI-H460 lung = test system: NCI-H460 lung
HOP-92 NSCLC = test system: HOP-92 NSCLC
NCI-H522 lung = test system: NCI-H522 lung
A549/ATCC NSCLC = test system: A549/ATCC NSCLC
786-0 renal = test system: 786-0 renal
COLO 205 colon = test system: COLO 205 colon
DU-145 prostate = test system: DU-145 prostate
K-562 leukemia = test system: K-562 leukemia
MALME-3M melanoma = test system: MALME-3M melanoma
MDA-MB-231 breast = test system: MDA-MB-231 breast
RXF 393 renal = test system: RXF 393 renal
SF-268 CNS = test system: SF-268 CNS
SF-295 CNS = test system: SF-295 CNS
SF-539 CNS = test system: SF-539 CNS
UACC-257 melanoma = test system: UACC-257 melanoma
M14 melanoma = test system: M14 melanoma

| Compound | growth (NCI-H23 lung) | growth (NCI-H226 lung) | growth (NCI-H322M lung) | growth (HOP-62 NSCLC) | growth (NCI-H460 lung) | growth (HOP-92 NSCLC) | growth (NCI-H522 lung) | growth (A549/ATCC NSCLC) | growth (786-0 renal) | growth (COLO 205 colon) | growth (DU-145 prostate) | growth (K-562 leukemia) | growth (MALME-3M melanoma) | growth (MDA-MB-231 breast) | growth (RXF 393 renal) | growth (SF-268 CNS) | growth (SF-295 CNS) | growth (SF-539 CNS) | growth (UACC-257 melanoma) | growth (M14 melanoma) |
| --- | --- | --- | --- | --- | --- | --- | --- | --- | --- | --- | --- | --- | --- | --- | --- | --- | --- | --- | --- | --- |
| CCOC(=O)Nc1ccc2c(c1)/C(=N\NC(=S)NC)c1ccccc1-2 | 93.8% | 107% | 92.3% | 108% | 65.1% | 85.9% | 68% | 55.7% | 64.4% | 106% | 88.9% | 77.2% | 115% | 65% | 7.59% (active) | 101% | 46.8% | 71.4% | 107% | 78.2% |
| C=C(C)[C@@H]1CC[C@]2(C(=O)OC)CC[C@]3(C)[C@H](CC[C@@H]4[C@@]5(C)CC/C(=N\OCCC(=NCCC#N)NOCCC#N)C(C)(C)[C@@H]5CC[C@]43C)[C@@H]12 | 21.8% [100 µM] | 2.42% [100 µM] (active) | 46.1% [100 µM] | 32.5% [100 µM] | 4.22% [100 µM] (active) | -15% [100 µM] (active) | 13.4% [100 µM] | 15.8% [100 µM] | -11.5% [100 µM] (active) | 17.6% [100 µM] | 27.5% [100 µM] | 5.42% [100 µM] (active) | 25.3% [100 µM] | 5.09% [100 µM] (active) | -43.1% [100 µM] (active) | 29.1% [100 µM] | 36.6% [100 µM] | -2.29% [100 µM] (active) | 8.82% [100 µM] (active) | 26.6% [100 µM] |
| Cc1cnc(N)nc1OCC(C)(C)CNC(=O)c1cccc(-c2ccc(S(=O)(=O)Nc3ccc4c(c3)N(C(=O)C3CC3)CCC4)cc2)c1 | 48.6% | 59.3% | 84.2% | 59.7% | 53.9% | 53.5% | 65.4% | 49.9% | 90.6% | 55.5% | 77.4% | 34.3% | 80.7% | 68.1% | 74.6% | 67.5% | 55.3% | 75.2% | 46.6% | 96.4% |
| CC(C)(C)c1cc(C(=O)Nc2ccc(C(=O)NCCN)cc2)cc(C(C)(C)C)c1 | 85% | 84.2% | 58.3% | 67% | 3.53% (active) | 26.1% | 40.3% | 39.3% | 32.2% | -77.7% (active) | 40.5% | -42.5% (active) | 15.1% | -43.7% (active) | 19.5% | 57% | 36.4% | -52.8% (active) | 68.6% | -71% (active) |
| O=C1CC(C(F)(F)F)Cc2nc3ccc(Br)cc3cc21 (stereo not given) | 83.3% | 87.6% | 78.2% | 87.1% | 87.8% | 85.8% | 84.8% | 91.8% | 96.4% | 100% | 102% | 79.1% | 84.1% | 82.4% | 91.1% | 88.4% | 90.2% | 93.9% | 106% | 90.7% |
| O=C(O)c1cc([N+](=O)[O-])ccc1Br | 105% | 97.8% | 94.1% | 109% | 105% | 91.4% | 97.3% | 101% | 102% | 115% | 106% | 100% | 102% | 101% | 110% | 102% | 97.2% | 94.8% | 102% | 98.3% |
| CCCn1ccnc1C(O)c1ccc(OCc2ccccc2)c(OC)c1 (stereo not given) | 90.7% | 97.4% | 90.1% | 87.5% | 103% | 68.1% | 66.1% | 97.7% | 96.6% | 93.2% | 104% | 107% | 80.9% | 93.7% | 112% | 93.4% | 76.4% | 92.8% | 93.6% | 97.2% |
